According to PubChem BioAssay (NCATS):
Values joined by “and” are separate entries in the source; they are usually repeats but may differ in a detail not shown here. Equal entries are not always repeated. Results filed as inconclusive are left out. Active and inactive are the calls of the source. Unless noted, the call rests on the fitted dose curve; in most records, active means well fitted cell-killing curve with a large enough effect; inconclusive means small, poorly fitted or top-dose-only effect; inactive means flat fitted curve, though single readings scatter.

What was measured:
[1] = Cell Viability - LYMP2-024 (AID 988);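 further: plate controls were DMSO only for no effect and 92 µM tetraoctylammonium bromide for full effect; nearly all actives have a fitted effect of over 60% in size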
Method in brief: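 Cytotoxicity was taken as a decrease in ATP (CellTiter-Glo luminescence) after 24 hr compound exposure at 37 C of LYMP2-024 lymphoblastoid cells, 2500 cells/well. Concentration-response data were fitted to the Hill equation to give AC50.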

[2] = Cell Viability - LYMP2-026 (AID 989); further: on the % scale 0 is the no-effect control and ±100 the full control effect; nearly all actives have a fitted effect of over 50% in size
Method in brief: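 Cytotoxicity read as ATP-dependent luminescence (CellTiter-Glo, 30 min room temperature) after 24 h compound treatment at 37 C. LYMP2-026 lymphoblastoid line seeded at 2500 cells/well; AC50 derived by standard Hill equation.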

[3] = Cell Viability - LYMP1-002 - Assay at 40 hr (AID 994);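 further: 0% = DMSO only and full inhibition = 92 µM tetraoctylammonium bromide; nearly all actives have a fitted effect of over 60% in size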
Method in brief: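 Cytotoxicity was read as loss of cellular ATP (CellTiter-Glo luminescence) after 40 hr compound exposure at 37 C of 2500 LYMP1-002 lymphoblastoid cells per well. Concentration-response data were fitted with the standard Hill equation to give AC50.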

[4] = qHTS Assay for Lipid Storage Modulators (AID 1519; calls by dose curve; on activity change, negative = inhibition: on the % scale 0 is the no-effect control and ±100 the full control effect); conditions: Drosophila S3 cells, BODIPY lipid droplet/cell ratio, laser cytometry, cells loaded with oleic acid
Method in brief: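 Cells seeded at 5,000 per well were treated with compounds over a concentration series and loaded with oleic acid (400 uM, as added). Lipid droplet fluorescence (488 nm excitation, 500-530 nm channel) was read by laser-scanning cytometry and normalized to 20 uM Triacsin C.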

[5] = measured here: cell count channel max response
[6] = measured here: lipid channel max response

Compound	outcome [1]	outcome [2]	outcome [3]	activity change, negative = inhibition ([4]; at 57.5 µM (top of the series))	max response [4, 5]	max response [4, 6]	activity change, negative = inhibition ([4]; at 25.7 µM (top of the series))
CC(=O)Nc1cccc(O)c1	inactive	inactive	inactive	14.9% (inactive)	10%	23.8%	–
NCc1ccc(S(N)(=O)=O)cc1	–	–	–	9.84% (inactive)	-7.52% and 18.9%	-8.55% and 31.3%	-2.86% (inactive)
Cc1c(N(C)C)c(=O)n(-c2ccccc2)n1C	inactive	inactive	inactive	–	-0.692%	-4.11%	-4.33% (inactive)
Cn1c([N+](=O)[O-])cnc1COC(N)=O	–	–	–	7.17% (inactive)	-1.45% and 4.32%	-3% and 14.5%	1.17% (inactive)
CC1CC(OC(=O)c2ccccc2O)CC(C)(C)C1 (stereo unspecified)	inactive	inactive	inactive	7.41% (inactive)	1.44%	9.79%	–
CC(=O)Nc1ccccc1	inactive	inactive	inactive	8.44% (inactive)	6.17%	17.6%	–
CCCCOC(=O)c1ccc(N)cc1	inactive	inactive	inactive	–	-14.7%	-12.8%	0.621% (inactive)
O=C(O)c1ccccc1C(=O)Nc1ccc(S(=O)(=O)Nc2nccs2)cc1	–	–	–	12.9% (inactive)	-5.87% and 21%	-9.76% and 42%	-0.565% (inactive)
C=CCNC(N)=S	inactive	inactive	inactive	–	–	–	–
CCCC(O)C(CC)CO (stereo unspecified)	inactive	inactive	inactive	–	–	–	–
FC(F)(F)C(Cl)Br (stereo unspecified)	inactive	inactive	inactive	–	–	–	–
CC(=O)OCC(COC(C)=O)OC(C)=O	inactive	inactive	inactive	–	–	–	–
O=C(c1ccccc1)C(O)c1ccccc1 (stereo unspecified)	inactive	inactive	inactive	–	–	–	–
CC(=O)Nc1ccc(C(=O)O)cc1	inactive	inactive	inactive	–	–	–	–
Cc1cc(C)nc(NS(=O)(=O)c2ccc(N)cc2)n1	inactive	inactive	inactive	8.29% (inactive)	-2.08% and -9.55%	-2.98% and 1.72%	1% (inactive)
Nc1ccc(S(=O)(=O)c2ccc(N)cc2)cc1	inactive	inactive	inactive	–	4.2%	4.3%	-0.694% (inactive)
CCCCCCCC(=O)OCC(COC(=O)CCCCCCC)OC(=O)CCCCCCC	inactive	inactive	inactive	–	–	–	–
